A number with no mark means an inactive call. For part of these data: Results with a measured potency or affinity are listed apart. Activity calls are given as the source filed them. Unless noted, how the calls were made is not given here.
Assays:
[1] = antimalarial activity against Dd2 strain (AID 2302;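 active means growth inhibition above 50% at the single 2 µM test dose, taken to imply half-maximal potency below 2 µM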;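 further: 0% = DMSO untreated growth and 100% = chloroquine plus artemisinin killed control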); details: P. falciparum Dd2 in RBCs, LDH growth readout, 72 h; at 2 µM; stronger effect = higher value
[2] = HepG2 cytotoxicity, primary screen, cytotoxicity control for P. falciparum antimalarial project, cell-based, ATP luminescence (AID 2303;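 active means inhibition above 50%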;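 further: 0% = DMSO wells and 100% = digitonin-killed cells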); details: HepG2 viability, 24-48 h, at 10 µM, stronger effect = higher value
[3] = target: L-lactate dehydrogenase (Plasmodium falciparum (isolate CDC / Honduras)) (UniProt Q27743); test: PfLDH activity inhibition – cell lysate, 3D7 strain, counter-screen for P. falciparum growth inhibition project (AID 2304);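 further: 0% = vehicle and 100% = reference inhibitor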; details: P. falciparum 3D7 crude extract, LDH APAD/NBT absorbance; at 2 µM; stronger effect = higher value
[4] = inhibition of 3D7 malaria parasite growth – strain 3D7 (AID 2306);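 further: 0% = DMSO wells and 100% = chloroquine plus artemisinin control wells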; details: P. falciparum 3D7 erythrocytic growth, LDH absorbance, 72 h; at 2 µM; stronger effect = higher value
[5] = target: Calcium-dependent protein kinase 1 (Plasmodium falciparum (isolate 3D7)) (UniProt P62344); test: PfCDPK1 kinase inhibitors, biochemical, TCAMS library (AID 1159585; cut-off not given, nearly all actives have IC50 up to about 0.98 µM;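 further: inhibitors leave more ATP so luminescence rises with inhibition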); details: recombinant PfCDPK1, Kinase-Glo ATP depletion luminescence
[6] = target: Plasmodium falciparum protein kinase 6 (PK6, PF3D7_1337100) (UniProt Q8IDW1); test: PfPK6 kinase inhibitors, biochemical, TCAMS library (AID 1159586); details: recombinant PfPK6, Kinase-Glo ATP depletion luminescence
[7] = target: Protein kinase 7 (PK7), Plasmodium falciparum 3D7 (PF3D7_0213400) (UniProt Q7YTF7); test: inhibition of Plasmodium PK7 catalytic activity – biochemical, TCAMS antimalarial set, Kinase-Glo luminescence (AID 1159587); details: recombinant PfPK7, Kinase-Glo ATP depletion luminescence
[8] = target: Calcium-dependent protein kinase 4 (Plasmodium falciparum (isolate 3D7)) (UniProt Q8IBS5); test: PfCDPK4 kinase inhibitors, biochemical, TCAMS library (AID 1159588; cut-off not given, nearly all actives have IC50 up to about 0.91 µM); details: recombinant PfCDPK4, Kinase-Glo ATP depletion luminescence
Sequence of Calcium-dependent protein kinase 4 (Plasmodium falciparum (isolate 3D7)) (Q8IBS5 whole entry, looked up): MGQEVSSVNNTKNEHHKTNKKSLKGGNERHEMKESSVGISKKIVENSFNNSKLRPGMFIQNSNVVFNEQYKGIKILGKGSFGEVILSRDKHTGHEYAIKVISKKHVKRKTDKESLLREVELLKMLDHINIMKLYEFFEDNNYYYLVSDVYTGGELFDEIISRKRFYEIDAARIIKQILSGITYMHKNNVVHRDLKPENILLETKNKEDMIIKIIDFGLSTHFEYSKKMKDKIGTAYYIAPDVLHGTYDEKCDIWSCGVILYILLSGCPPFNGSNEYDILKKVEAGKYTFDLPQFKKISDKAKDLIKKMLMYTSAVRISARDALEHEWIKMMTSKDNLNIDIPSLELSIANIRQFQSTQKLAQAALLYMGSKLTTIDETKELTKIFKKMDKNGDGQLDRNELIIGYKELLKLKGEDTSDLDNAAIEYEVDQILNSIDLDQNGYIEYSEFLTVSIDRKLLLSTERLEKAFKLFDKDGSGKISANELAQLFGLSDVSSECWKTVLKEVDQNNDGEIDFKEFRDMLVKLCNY

Sequence of Plasmodium falciparum protein kinase 6 (PK6, PF3D7_1337100) (Q8IDW1 1-305): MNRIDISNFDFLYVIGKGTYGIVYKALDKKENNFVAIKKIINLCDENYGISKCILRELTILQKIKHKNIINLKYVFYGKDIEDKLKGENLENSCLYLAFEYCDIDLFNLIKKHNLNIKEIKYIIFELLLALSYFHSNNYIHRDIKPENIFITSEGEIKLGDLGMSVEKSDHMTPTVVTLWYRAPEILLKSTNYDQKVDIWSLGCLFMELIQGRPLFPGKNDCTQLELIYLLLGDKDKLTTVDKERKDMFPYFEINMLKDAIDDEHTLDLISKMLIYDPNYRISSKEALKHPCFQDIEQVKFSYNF
Sequence of Calcium-dependent protein kinase 1 (Plasmodium falciparum (isolate 3D7)) (P62344 whole entry, looked up): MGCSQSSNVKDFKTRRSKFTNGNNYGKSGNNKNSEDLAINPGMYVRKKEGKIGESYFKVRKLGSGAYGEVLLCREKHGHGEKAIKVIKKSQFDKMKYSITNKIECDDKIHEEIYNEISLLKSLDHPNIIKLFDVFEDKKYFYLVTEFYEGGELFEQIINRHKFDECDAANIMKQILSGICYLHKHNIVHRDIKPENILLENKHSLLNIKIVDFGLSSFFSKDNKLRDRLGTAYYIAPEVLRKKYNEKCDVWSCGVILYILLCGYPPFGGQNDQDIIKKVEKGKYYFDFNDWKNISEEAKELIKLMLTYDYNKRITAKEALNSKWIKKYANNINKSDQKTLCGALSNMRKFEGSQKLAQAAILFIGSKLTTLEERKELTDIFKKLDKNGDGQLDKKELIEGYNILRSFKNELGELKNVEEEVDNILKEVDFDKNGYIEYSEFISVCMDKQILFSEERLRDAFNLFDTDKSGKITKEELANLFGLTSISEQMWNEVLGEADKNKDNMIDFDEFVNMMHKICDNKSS
Sequence of L-lactate dehydrogenase (Plasmodium falciparum (isolate CDC / Honduras)) (Q27743 whole entry, looked up): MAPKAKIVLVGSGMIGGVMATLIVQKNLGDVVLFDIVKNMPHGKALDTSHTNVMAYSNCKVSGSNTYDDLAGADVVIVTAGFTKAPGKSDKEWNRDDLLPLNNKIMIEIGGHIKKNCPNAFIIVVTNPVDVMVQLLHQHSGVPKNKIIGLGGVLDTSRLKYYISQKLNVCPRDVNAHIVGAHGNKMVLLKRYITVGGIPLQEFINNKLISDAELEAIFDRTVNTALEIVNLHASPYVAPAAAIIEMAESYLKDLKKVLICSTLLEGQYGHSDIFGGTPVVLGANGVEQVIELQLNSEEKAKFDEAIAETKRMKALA
Sequence of Protein kinase 7 (PK7), Plasmodium falciparum 3D7 (PF3D7_0213400) (Q7YTF7 1-343): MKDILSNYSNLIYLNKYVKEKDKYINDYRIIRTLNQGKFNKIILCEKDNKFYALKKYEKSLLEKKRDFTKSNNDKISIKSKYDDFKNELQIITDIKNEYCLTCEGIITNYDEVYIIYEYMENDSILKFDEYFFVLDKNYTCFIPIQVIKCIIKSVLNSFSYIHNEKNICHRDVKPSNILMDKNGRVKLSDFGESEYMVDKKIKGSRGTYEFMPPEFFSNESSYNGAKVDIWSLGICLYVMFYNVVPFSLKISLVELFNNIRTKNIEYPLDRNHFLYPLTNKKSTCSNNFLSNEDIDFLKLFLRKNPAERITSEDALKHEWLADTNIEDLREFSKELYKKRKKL

N#Cc1ccc(C=CC(=O)NC2CCC(CCN3CCc4ccc(-c5cnccn5)cc4CC3)CC2)cc1 (centres undefined)
growth inhibition [1]: 87% (active)
inhibition [2]: 37%
inhibition [3]: -5%
growth inhibition [4]: 100% (active)
outcome [5]: inactive
outcome [6]: inactive
outcome [7]: inactive
outcome [8]: inactive

Nc1cccc(CNCc2cccc(-c3csc(-c4nc5ccccc5[nH]4)c3)c2)c1
growth inhibition [1]: 63% (active)
inhibition [2]: 13%
inhibition [3]: 4%
growth inhibition [4]: 102% (active)
outcome [5]: inactive
outcome [6]: inactive
outcome [7]: inactive
outcome [8]: inactive

O=C(/C=C/c1cccc2ccccc12)NCCCCCN1CCC(c2c[nH]c3ccccc23)CC1
growth inhibition [1]: 6%
inhibition [2]: 55% (active)
inhibition [3]: -1%
growth inhibition [4]: 92% (active)
outcome [5]: inactive
outcome [6]: inactive
outcome [7]: inactive
outcome [8]: inactive
